How the values were obtained:
[1] = biological target: Tyrosine-protein kinase CSK (Homo sapiens) (UniProt P41240); settings: at 1 µM;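 also: each value is an averaged inhibition reading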
[2] = biological target: T1, Discoidin domain-containing receptor 2 (Homo sapiens) (UniProt Q16832); settings: at 0.1 µM
T1 sequence (whole entry): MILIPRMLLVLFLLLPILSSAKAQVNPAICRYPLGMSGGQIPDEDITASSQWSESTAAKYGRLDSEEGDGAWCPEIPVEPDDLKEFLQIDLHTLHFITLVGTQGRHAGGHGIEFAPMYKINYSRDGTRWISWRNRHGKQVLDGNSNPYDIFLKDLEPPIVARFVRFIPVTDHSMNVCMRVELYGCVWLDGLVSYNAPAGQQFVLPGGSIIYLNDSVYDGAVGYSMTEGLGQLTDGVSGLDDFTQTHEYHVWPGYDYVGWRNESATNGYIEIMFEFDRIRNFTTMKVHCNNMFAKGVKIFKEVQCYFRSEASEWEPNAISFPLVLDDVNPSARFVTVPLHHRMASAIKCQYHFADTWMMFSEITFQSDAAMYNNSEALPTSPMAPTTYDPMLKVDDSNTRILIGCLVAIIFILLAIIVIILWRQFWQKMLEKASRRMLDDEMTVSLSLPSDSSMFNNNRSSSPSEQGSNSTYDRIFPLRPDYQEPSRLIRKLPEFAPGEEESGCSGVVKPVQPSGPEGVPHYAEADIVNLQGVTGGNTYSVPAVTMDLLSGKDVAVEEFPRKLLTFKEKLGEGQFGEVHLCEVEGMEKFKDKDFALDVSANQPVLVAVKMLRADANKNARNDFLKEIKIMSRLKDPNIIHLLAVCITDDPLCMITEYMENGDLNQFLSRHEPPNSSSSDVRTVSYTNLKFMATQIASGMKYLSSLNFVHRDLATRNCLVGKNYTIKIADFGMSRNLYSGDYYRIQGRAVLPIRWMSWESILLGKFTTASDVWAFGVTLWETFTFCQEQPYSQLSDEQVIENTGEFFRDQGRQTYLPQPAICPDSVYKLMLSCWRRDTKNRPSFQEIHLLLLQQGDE

[3] = biological target: T1, Discoidin domain-containing receptor 2 (Homo sapiens); settings: at 1 µM
[4] = biological target: Epidermal growth factor receptor (Homo sapiens) (UniProt P00533); settings: at 0.1 µM
[5] = biological target: Epidermal growth factor receptor (Homo sapiens) (UniProt P00533); settings: at 1 µM
[6] = tested on: Epidermal growth factor receptor (Homo sapiens), P00533 [L858R]; settings: at 0.1 µM
[7] = tested on: Epidermal growth factor receptor (Homo sapiens), P00533 [L858R]; settings: at 1 µM
[8] = tested on: Epidermal growth factor receptor (Homo sapiens), P00533 [L861Q]; settings: at 0.1 µM
[9] = tested on: Epidermal growth factor receptor (Homo sapiens), P00533 [L861Q]; settings: at 1 µM
[10] = tested on: Epidermal growth factor receptor (Homo sapiens), P00533 [T790M]; settings: at 0.1 µM
[11] = tested on: Epidermal growth factor receptor (Homo sapiens), P00533 [T790M]; settings: at 1 µM
[12] = tested on: Epidermal growth factor receptor (Homo sapiens), P00533 [L858R,T790M]; settings: at 0.1 µM
[13] = tested on: Epidermal growth factor receptor (Homo sapiens), P00533 [L858R,T790M]; settings: at 1 µM
[14] = biological target: Ephrin type-A receptor 2 (Homo sapiens) (UniProt P29317); settings: at 0.1 µM
[15] = biological target: Ephrin type-A receptor 2 (Homo sapiens) (UniProt P29317); settings: at 1 µM
[16] = biological target: T2, Ephrin type-A receptor 3 (Homo sapiens) (UniProt P29320); settings: at 0.1 µM
T2 sequence (whole entry): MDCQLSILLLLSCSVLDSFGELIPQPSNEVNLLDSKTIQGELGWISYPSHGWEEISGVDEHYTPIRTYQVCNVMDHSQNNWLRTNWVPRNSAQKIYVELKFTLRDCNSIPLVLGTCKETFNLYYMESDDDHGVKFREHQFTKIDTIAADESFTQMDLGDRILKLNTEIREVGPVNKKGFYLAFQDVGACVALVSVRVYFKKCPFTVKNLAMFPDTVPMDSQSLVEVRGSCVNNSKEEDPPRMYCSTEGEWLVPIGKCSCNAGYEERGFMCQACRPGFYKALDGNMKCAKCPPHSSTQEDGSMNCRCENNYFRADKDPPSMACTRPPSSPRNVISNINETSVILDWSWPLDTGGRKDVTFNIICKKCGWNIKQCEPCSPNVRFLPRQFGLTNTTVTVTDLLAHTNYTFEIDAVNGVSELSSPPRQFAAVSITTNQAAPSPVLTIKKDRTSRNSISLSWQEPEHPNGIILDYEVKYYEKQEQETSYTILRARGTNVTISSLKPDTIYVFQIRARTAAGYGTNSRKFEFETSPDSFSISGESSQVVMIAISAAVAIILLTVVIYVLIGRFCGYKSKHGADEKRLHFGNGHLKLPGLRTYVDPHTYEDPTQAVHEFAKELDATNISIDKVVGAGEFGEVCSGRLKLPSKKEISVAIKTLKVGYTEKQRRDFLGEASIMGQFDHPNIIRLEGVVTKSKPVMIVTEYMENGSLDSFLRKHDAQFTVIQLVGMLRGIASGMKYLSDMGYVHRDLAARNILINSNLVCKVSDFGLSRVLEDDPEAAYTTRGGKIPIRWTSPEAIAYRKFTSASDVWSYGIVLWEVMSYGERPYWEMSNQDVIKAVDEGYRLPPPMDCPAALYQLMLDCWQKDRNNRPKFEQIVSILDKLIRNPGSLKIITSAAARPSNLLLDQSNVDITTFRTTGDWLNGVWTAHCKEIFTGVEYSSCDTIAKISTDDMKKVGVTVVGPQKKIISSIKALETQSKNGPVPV

[17] = biological target: T2, Ephrin type-A receptor 3 (Homo sapiens); settings: at 1 µM
[18] = biological target: Ephrin type-A receptor 4 (Homo sapiens) (UniProt P54764); settings: at 0.1 µM
[19] = biological target: Ephrin type-A receptor 4 (Homo sapiens) (UniProt P54764); settings: at 1 µM
[20] = biological target: T3, Ephrin type-B receptor 2 (Homo sapiens) (UniProt P29323); settings: at 0.1 µM;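 also: reported as mean inhibition of EPHB2, from the GSK PKIS dataset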
T3 sequence (whole entry): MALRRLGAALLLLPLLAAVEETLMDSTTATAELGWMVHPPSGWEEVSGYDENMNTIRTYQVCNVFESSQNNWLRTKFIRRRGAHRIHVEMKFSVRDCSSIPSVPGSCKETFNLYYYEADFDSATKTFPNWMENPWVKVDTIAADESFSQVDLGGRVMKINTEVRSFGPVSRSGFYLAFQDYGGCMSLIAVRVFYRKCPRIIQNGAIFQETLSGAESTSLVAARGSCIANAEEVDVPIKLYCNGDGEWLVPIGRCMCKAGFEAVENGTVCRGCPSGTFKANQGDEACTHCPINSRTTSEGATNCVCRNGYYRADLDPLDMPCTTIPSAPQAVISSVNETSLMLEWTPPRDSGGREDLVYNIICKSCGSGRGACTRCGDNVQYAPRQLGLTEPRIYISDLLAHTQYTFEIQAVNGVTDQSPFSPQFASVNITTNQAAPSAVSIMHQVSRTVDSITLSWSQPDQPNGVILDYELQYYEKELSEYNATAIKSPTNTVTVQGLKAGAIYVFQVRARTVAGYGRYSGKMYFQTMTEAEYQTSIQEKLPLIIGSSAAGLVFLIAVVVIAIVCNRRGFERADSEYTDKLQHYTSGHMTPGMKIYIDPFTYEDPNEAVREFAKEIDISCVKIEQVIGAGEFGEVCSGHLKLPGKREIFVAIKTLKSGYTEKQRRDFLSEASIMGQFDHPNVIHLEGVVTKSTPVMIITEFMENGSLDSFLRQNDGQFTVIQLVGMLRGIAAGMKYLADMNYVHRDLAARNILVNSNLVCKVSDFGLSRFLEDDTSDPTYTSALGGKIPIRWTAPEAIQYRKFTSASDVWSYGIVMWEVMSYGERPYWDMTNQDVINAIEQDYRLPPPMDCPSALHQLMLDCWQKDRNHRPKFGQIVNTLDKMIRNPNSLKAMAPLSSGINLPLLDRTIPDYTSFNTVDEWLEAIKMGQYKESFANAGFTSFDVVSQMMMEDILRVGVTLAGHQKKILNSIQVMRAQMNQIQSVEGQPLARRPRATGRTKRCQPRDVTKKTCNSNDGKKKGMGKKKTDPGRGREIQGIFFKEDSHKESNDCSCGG

Chain of Epidermal growth factor receptor (Homo sapiens) (P00533 whole entry): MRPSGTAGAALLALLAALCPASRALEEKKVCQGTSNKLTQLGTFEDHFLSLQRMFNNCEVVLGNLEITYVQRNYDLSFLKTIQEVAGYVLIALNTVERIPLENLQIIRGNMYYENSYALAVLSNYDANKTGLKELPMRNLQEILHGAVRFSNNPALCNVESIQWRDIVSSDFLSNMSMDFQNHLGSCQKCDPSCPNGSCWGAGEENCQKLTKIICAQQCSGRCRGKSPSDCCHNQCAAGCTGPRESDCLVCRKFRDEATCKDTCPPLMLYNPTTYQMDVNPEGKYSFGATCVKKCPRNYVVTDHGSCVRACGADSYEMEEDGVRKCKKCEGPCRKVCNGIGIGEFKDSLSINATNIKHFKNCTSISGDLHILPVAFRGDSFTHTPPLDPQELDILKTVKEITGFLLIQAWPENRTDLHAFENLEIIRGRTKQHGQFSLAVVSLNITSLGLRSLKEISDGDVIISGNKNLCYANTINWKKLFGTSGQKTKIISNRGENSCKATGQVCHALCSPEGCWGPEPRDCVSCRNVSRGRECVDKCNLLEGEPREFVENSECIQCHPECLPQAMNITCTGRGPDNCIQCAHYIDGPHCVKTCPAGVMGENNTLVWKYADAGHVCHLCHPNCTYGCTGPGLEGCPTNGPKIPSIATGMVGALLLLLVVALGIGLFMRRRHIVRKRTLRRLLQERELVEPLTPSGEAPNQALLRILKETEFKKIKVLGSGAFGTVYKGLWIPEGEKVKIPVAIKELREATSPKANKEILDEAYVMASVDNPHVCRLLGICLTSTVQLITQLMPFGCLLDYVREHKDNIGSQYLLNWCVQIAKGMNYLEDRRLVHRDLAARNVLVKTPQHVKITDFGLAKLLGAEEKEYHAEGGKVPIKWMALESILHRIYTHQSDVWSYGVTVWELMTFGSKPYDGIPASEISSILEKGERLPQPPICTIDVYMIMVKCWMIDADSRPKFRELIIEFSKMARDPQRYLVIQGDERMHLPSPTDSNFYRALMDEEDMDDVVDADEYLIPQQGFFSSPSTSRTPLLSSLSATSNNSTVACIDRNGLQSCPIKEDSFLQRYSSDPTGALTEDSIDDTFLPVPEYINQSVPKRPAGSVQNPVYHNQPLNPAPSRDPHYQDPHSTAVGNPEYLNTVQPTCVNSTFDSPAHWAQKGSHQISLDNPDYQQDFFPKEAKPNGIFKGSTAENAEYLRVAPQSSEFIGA
Chain of Tyrosine-protein kinase CSK (Homo sapiens) (P41240 2-450 limits assumed): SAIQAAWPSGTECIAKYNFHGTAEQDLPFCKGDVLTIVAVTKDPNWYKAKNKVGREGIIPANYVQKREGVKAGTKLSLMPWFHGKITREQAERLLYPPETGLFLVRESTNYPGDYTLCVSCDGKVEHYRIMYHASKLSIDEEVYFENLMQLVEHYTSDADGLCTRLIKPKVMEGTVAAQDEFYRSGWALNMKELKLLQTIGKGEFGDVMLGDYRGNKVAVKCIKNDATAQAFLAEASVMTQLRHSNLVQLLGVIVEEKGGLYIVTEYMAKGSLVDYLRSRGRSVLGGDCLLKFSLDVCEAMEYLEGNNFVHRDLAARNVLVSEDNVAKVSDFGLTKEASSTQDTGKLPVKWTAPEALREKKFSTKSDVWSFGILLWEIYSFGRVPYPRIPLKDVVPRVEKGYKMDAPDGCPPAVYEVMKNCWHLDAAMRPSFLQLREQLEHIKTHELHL
Chain of Ephrin type-A receptor 2 (Homo sapiens) (P29317 whole entry): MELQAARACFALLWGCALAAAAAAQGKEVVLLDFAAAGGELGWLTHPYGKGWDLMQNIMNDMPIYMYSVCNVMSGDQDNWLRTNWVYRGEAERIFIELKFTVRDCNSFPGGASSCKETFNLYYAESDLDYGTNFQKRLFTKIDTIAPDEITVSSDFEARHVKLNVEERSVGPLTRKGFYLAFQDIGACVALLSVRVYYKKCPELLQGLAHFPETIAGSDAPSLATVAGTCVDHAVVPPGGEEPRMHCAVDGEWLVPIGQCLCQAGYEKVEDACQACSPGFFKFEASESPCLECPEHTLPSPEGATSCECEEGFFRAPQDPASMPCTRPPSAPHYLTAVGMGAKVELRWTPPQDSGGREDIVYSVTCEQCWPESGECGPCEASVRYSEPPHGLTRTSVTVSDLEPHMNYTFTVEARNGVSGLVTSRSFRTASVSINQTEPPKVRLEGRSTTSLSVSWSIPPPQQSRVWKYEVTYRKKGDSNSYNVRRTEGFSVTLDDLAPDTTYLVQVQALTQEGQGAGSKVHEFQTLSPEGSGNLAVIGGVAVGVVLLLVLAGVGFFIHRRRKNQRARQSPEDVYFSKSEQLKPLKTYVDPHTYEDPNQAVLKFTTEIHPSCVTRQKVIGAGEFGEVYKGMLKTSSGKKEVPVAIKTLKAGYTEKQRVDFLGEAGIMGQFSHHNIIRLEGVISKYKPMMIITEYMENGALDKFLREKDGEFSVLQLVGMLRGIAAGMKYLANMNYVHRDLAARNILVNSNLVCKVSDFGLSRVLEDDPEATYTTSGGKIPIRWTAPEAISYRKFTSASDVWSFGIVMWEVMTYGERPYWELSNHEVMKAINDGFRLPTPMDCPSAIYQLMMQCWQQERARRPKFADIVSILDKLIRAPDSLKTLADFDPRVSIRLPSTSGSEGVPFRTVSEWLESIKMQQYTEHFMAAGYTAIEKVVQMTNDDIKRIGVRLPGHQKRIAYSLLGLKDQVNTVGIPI
Chain of Epidermal growth factor receptor (Homo sapiens), P00533 [L861Q] (P00533 whole entry L861Q): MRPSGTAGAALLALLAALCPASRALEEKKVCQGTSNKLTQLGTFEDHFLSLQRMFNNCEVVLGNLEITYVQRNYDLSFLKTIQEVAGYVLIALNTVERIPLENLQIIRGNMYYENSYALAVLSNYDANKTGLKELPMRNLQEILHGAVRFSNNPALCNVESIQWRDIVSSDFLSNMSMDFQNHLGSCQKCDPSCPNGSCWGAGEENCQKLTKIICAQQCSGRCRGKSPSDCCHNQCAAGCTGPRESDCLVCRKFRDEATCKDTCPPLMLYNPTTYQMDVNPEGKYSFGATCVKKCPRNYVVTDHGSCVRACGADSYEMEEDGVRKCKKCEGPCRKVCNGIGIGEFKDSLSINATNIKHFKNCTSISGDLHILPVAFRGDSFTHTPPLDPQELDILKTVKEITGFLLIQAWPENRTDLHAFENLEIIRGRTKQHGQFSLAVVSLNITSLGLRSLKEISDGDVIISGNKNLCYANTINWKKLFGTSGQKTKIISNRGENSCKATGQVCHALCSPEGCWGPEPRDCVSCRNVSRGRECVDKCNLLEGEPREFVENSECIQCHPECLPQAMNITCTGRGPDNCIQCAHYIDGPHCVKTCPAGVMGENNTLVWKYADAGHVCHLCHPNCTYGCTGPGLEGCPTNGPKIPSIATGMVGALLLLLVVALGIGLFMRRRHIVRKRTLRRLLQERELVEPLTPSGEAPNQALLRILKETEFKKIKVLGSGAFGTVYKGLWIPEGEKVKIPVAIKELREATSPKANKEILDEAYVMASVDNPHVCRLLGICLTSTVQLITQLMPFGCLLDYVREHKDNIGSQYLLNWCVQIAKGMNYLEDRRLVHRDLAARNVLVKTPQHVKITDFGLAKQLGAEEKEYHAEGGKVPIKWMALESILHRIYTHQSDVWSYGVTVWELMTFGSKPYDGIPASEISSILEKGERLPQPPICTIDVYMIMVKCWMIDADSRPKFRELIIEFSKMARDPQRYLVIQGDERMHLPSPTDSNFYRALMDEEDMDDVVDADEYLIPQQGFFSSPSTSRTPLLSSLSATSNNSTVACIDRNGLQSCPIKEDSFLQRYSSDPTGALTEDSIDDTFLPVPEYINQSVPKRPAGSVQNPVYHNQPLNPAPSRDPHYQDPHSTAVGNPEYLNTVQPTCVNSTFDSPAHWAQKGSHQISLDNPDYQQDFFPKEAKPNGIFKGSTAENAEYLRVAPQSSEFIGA
Chain of Ephrin type-A receptor 4 (Homo sapiens) (P54764 whole entry): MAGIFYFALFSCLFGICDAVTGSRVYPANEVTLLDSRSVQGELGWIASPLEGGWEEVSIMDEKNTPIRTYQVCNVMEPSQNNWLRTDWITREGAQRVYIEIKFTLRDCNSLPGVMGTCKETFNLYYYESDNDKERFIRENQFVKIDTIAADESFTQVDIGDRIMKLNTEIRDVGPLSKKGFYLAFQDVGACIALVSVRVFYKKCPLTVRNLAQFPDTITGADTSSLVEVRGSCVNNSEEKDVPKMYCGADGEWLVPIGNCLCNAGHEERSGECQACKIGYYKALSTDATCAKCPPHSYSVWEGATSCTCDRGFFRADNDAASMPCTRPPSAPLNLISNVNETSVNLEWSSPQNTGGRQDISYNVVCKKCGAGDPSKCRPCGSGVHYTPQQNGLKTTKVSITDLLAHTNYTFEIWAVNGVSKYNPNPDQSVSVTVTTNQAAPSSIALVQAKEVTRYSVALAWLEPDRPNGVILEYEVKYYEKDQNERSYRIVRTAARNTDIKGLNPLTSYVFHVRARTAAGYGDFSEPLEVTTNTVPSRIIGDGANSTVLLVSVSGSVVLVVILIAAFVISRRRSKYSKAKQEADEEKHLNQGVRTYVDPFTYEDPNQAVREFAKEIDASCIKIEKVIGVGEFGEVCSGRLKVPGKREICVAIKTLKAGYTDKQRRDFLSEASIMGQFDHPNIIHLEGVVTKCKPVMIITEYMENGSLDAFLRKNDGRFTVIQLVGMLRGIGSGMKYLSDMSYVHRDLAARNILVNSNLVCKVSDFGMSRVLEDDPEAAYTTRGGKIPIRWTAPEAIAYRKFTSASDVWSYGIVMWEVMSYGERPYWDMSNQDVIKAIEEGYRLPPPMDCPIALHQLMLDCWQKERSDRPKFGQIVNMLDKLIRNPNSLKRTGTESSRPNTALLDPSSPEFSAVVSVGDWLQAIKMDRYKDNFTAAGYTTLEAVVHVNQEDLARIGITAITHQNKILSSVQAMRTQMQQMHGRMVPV

Structure (SMILES)	inhibition [1] [%]	inhibition [2] [%]	inhibition [3] [%]	inhibition [4] [%]	inhibition [5] [%]	inhibition [6] [%]	inhibition [7] [%]	inhibition [8] [%]	inhibition [9] [%]	inhibition [10] [%]	inhibition [11] [%]	inhibition [12] [%]	inhibition [13] [%]	inhibition [14] [%]	inhibition [15] [%]	inhibition [16] [%]	inhibition [17] [%]	inhibition [18] [%]	inhibition [19] [%]	inhibition [20] [%]
O=C(Nc1n[nH]c2nc(-c3ccco3)ccc12)C1CC1	4.82	5.94	7.53	2.44	4.53	-0.69	4.35	1.04	1.77	0.31	-1.02	0.52	-1.34	-1.58	2.15	1.58	2.28	6.1	7.98	6.87
Fc1ccc(-c2ncn(CCCN3CCOCC3)c2-c2ccncc2)cc1	-6.18	0.11	-0.13	0.44	1.09	-0.51	-2.87	-1.64	-2.82	-1.82	-1.55	-3.9	1.72	0.95	1.3	1.04	0.84	1.1	-5.4	-4.85
CS(=O)(=O)CCNCc1ccc(-c2ccc3ncnc(Nc4ccc(OCc5ccccc5)c(Br)c4)c3c2)o1	4.59	1.43	1.04	69.5	81.6	49.3	91.2	48.1	83.7	4.96	15.8	1.22	-0.73	-1.09	-2.25	1.29	1.45	7	10.9	7.88
COc1ccc2cc(-c3c(-c4ccncc4)nc(-c4ccc([S+](C)[O-])cc4C)n3C)ccc2c1 (stereo not given)	-1.23	-2.64	-4.31	2.02	7.54	-1.17	5.96	-0.12	9.44	-0.7	0.13	-3	3.5	-1.85	-0.23	-1.34	-0.2	-0.17	18.6	1.99
CN(C)c1ccc2c(c1)/C(=C/Nc1ccc(S(N)(=O)=O)cc1)C(=O)N2	0.76	1.03	2.54	9.33	11.9	1.25	5.83	1.24	2.51	0.31	0.66	0.14	6.28	-2.54	-2.52	2.63	3.13	-0.17	1.13	3.5
CNC(=O)c1cncc(/C=C/c2c(C)cccc2C)c1	24.6	7.93	36.8	-2.83	5.96	7.48	41.4	1.86	8.46	-0.41	0.11	0.33	1.36	8.07	44.4	2.95	16.1	25.5	80.9	23.2
CN(C)CCOc1ccc(-c2cc(-c3ccc4c(c3)CCC4=NO)c(-c3ccncc3)o2)cc1	-1.46	0.26	1.8	4.94	7.65	-0.5	7.4	-0.03	4.41	-1.42	0.59	-2.24	-0.02	-1.99	-3.05	0.49	-1.83	-1.28	0.81	-5.39
CN(c1ccc(NC(=O)Nc2c(Cl)cccc2Cl)cc1)c1ccnc(Nc2cccc(CS(C)(=O)=O)c2)n1	19.5	11.1	26.9	2.38	5.8	1.91	8.57	4.35	7.45	1.27	2.21	2.48	3.18	3.5	7.74	7.33	7.13	10.6	33.8	4.12
NC(=O)Cc1ccccc1Oc1nccc(-c2c(-c3ccc(F)cc3)ncn2C2CCNCC2)n1	0.29	0.48	0.75	2.22	4.51	2.34	8.03	1.25	-0.04	0.99	0.65	0.76	4.08	-0.02	-0.27	2.08	3.17	5.89	-0.14	6.12
COc1cc(Nc2ncc3c(C)nc(-c4cccc(Oc5ccccc5)c4)n3n2)cc(OC)c1OC	0.83	1.95	0.6	-0.83	3.44	2.38	1.65	0.98	-0.89	1.28	-1.01	1.23	-0.96	1.16	-0.33	3.2	1.56	5.4	3.74	4.87
NS(=O)(=O)c1ccc(N/N=C2\C(=O)Nc3ccc(-c4cnco4)cc32)cc1	4.17	1.59	2.15	9.52	12.9	2.54	6.44	2.45	4.95	0.19	1.56	-2.11	5.42	-5.84	-4.92	-2.34	0.23	5.13	10.8	6.73
COc1cc(Nc2ncc3c(C)nc(-c4cccc(C(F)(F)F)c4)n3n2)cc(OC)c1OC	12.9	0.31	0.73	-0.06	0.98	4.13	4.89	2.74	8.43	1.49	5.56	-1.07	5.23	4.32	17.5	6.02	10.7	22.4	56.1	17.1
O=C1Nc2ccccc2/C1=C/Nc1ccc(-n2cncn2)cc1	7.33	-0.37	0.37	4.22	4.08	2.81	4.05	3.11	4.38	2.21	4.3	2.89	1.3	1.55	1.91	2.74	4.04	4.98	12.3	3.5
